Measurements taken from PubChem BioAssay.
The source made the active and inactive calls.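 The calls were made as follows, unless noted: active = inhibition above 20% together with a positive visual image hit; inconclusive = visual image hit but inhibition not above 20%; inactive = no visual image hit.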

Tests used:
[1] = inhibitors of TNFa-induced NFkB p65 translocation, primary screen, imaging, HUVEC, MLSMR starter and 10KST1 sets (AID 438); conditions: HUVEC TNFa-induced p65 nuclear translocation; cell count: measured here: nuclei count (cytotoxicity indicator), at 2.08 µM; inhibition: at 2 µM, stronger effect = higher value, 0% TNFa-plus-vehicle, 100% no-TNFa wells;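 also: compound added about 3h40 before a 20 min TNFalpha stimulation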;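 as to inhibition: signal is the nuclear over cytoplasmic p65 intensity ratio per well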
[2] = inhibitors of mutant huntingtin aggregation, primary screen, imaging, exon1htt(103Q)mCFP cells, high-content imaging (AID 483;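 active = visual image review flags a hit and inhibition of aggregation exceeds 20%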;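 also: compound exposure lasted 3 days before fixation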;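 as to nuclei count: percent of the per-plate median nuclei count of sample wells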); conditions: exon1htt(103Q)mCFP cell line, aggregate imaging, at 2 µM; inhibition of aggregation: stronger effect = higher value; nuclei count: measured here: cell count, toxicity
[3] = inhibitors of E-selectin induction by TNFa, primary screen, imaging, HUVEC, immunofluorescence, MLSMR starter and 10KST1 sets (AID 487;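 active = visually confirmed hit in the image check and inhibition above 20%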;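 as to inhibition: signal is fraction of cell area covered by stained E-selectin grains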;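 as to nuclei count: 100% = median nuclei count of all wells on the same plate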); conditions: HUVEC TNFalpha-induced E-selectin immunofluorescence imaging, at 2 µM; inhibition: stronger effect = higher value; nuclei count: measured here: cell number, toxicity
[4] = target: Voltage-gated potassium channel subunit beta-2 (Rattus norvegicus) (UniProt P62483); experiment: KvBeta enzyme negative modulators, primary screen, biochemical, NADPH fluorescence (AID 622;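 active = fluorescence slope higher than the sample average by over 3 SD, cut at about -0.22 in these data, passing the limit was not always enough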;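 also: slope of raw intensity against log time taken from 70 to 1610 s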); conditions: recombinant KvBeta, 4-cyanobenzaldehyde reduction, at 10 µM, stronger effect = higher value
[5] = target: Voltage-gated potassium channel subunit beta-2 (Rattus norvegicus) (UniProt P62483); experiment: KvBeta positive modulators, primary screen, biochemical, NADPH fluorescence (AID 623;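 active = NADPH fluorescence slope more negative than the mean of all samples by about 3 SD, 99.7% confidence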;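 also: fluorescence intensity change per second fitted from 20 to 320 s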); conditions: Recombinant KvBeta, NADPH fluorescence decrease slope, 10 min; at 10 µM; stronger effect = lower value
[6] = target: Alpha-2C adrenergic receptor (Homo sapiens) (UniProt P18825); experiment: modulators of alpha2C/GIRK thallium flux, primary screen, cell-based, HEK293 alpha2C/GIRK1/2 (AID 624;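 active = fluorescence slope after compound addition differing from the mean of all screened samples at 99.7% confidence, in either direction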;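 also: slope of fluorescence ratio to pre-addition baseline per second over 15 to 24 s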); conditions: thallium flux BTC fluorescence, at 10 µM, actives lie on both sides
[7] = inhibitors of Sendai virus-induced IRF3 signaling, primary screen, TLR/RLR signaling modifier project, cell-based, Sendai virus stimulus, luciferase, 10K MLSCN set (AID 602276;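 active = inhibition at or above 50% at 10 µM; inactive = inhibition below 50%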;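 also: firefly luciferase from ISG56 promoter only with Renilla not read in this screen; 0% = Sendai virus plus DMSO and 100% = medium plus DMSO without virus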); conditions: HEK293 RL24 IRF3 luciferase reporter, at 10 µM, stronger effect = higher value
[8] = inhibitors of poly I:C-induced TLR3 signaling, primary screen, cell-based, poly I:C stimulus, luciferase, 10K MLSCN set (AID 602277;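 active = inhibition of the reporter signal at or above 50%; inactive = inhibition below 50%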); conditions: HEK293-TLR3 RL24 IRF3 luciferase reporter, at 10 µM, stronger effect = higher value

Voltage-gated potassium channel subunit beta-2 (Rattus norvegicus), sequence (P62483 whole entry, looked up): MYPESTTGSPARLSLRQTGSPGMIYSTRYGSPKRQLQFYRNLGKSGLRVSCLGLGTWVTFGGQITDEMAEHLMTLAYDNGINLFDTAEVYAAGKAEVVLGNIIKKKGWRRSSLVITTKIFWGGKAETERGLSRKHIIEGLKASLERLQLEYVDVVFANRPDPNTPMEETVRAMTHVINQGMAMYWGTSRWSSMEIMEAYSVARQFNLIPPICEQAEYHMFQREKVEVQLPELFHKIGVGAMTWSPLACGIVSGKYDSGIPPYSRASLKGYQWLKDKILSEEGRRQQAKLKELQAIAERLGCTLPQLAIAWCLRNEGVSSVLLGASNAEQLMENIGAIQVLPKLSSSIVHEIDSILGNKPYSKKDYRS
Alpha-2C adrenergic receptor (Homo sapiens), sequence (P18825 whole entry, looked up): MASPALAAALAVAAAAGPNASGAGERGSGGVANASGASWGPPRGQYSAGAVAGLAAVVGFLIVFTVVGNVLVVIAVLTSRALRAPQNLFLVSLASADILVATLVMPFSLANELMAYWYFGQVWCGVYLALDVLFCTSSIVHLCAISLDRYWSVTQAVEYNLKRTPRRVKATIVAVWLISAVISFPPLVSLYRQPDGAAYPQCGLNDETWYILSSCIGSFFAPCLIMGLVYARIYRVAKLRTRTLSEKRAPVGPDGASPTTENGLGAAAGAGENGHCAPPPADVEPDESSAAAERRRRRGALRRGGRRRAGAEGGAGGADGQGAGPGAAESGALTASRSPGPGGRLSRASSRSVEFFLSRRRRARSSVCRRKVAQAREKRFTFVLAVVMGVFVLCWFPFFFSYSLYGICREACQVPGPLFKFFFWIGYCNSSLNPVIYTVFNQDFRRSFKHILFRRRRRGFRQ

SMILES	cell count [1]	inhibition [1]	inhibition of aggregation [2]	nuclei count [2] [%]	inhibition [3]	nuclei count [3] [%]	fluorescence slope [4]	NADPH fluorescence slope [5]	slope [6]	inhibition [7]	inhibition [8]
CCCOC(=O)c1ccc(-c2c(C)noc2-c2ccc(OC)cc2O)o1	162	-6.3% (inactive)	1.9% (inactive)	106	0.4% (inactive)	87	-0.495 (inactive)	-3.7e-05 (inactive)	0.00302 (inactive)	1.25% (inactive)	2.32% (inactive)
CN=Cc1cc(-c2ccccc2)sc1O	330	-2% (inactive)	-19.3% (inactive)	126	-90.3% (inactive)	114	-0.574 (inactive)	-1.5e-05 (inactive)	0.00861 (inactive)	-23.3% (inactive)	-118% (inactive)
Cc1ccccc1-n1c(Cn2c(=O)sc3ccccc32)nnc1SCC(N)=O	542	4.5% (inactive)	4.1% (inactive)	110	-28.8% (inactive)	111	-0.518 (inactive)	-3.8e-05 (inactive)	0.00845 (inactive)	16.4% (inactive)	25.2% (inactive)
Cc1c(NC(=O)Cn2nc(C(=O)O)c3ccccc3c2=O)c(=O)n(-c2ccccc2)n1C	521	-10.8% (inactive)	-2.1% (inactive)	93.8	-148% (inactive)	111	-0.541 (inactive)	3.3e-05 (inactive)	0.00605 (inactive)	-13.8% (inactive)	-13.3% (inactive)
CCCCN(C)C(=O)c1cn(C)c2ccc(S(=O)(=O)N(C)C)cc2c1=O	559	-5.1% (inactive)	15.7% (inactive)	76.4	39.3% (inactive)	105	-0.6 (inactive)	-3.3e-05 (inactive)	0.00635 (inactive)	6.56% (inactive)	27.1% (inactive)
COC(=O)c1ccc2c(c1)C(=O)N(C1CCCCC1)C2=O	338	2.1% (inactive)	-2.4% (inactive)	107	-9.6% (inactive)	96.9	-0.443 (inactive)	-3.4e-05 (inactive)	0.00524 (inactive)	14.7% (inactive)	13.8% (inactive)
O=S(=O)(c1ccc(N2CCN(c3ccc(F)cc3)CC2)cc1)N1CCCC1	230	14% (inactive)	-8.7% (inactive)	95.7	-32.4% (inactive)	106	-0.476 (inactive)	-2.4e-05 (inactive)	0.00651 (inactive)	10.2% (inactive)	19.7% (inactive)
CCOC(=O)CSc1nnc(-c2ccc(Cl)cc2Cl)o1	376	1.9% (inactive)	-9.2% (inactive)	93.8	-57.5% (inactive)	116	-0.405 (inactive)	-2.6e-05 (inactive)	0.00557 (inactive)	4.99% (inactive)	2.18% (inactive)
CNc1nnc(-c2cccc(N(C)C)c2)s1	742	-5.1% (inactive)	-2.3% (inactive)	102	-67.7% (inactive)	91.1	-0.135 (active)	-7.2e-06 (inactive)	0.00491 (inactive)	-27.7% (inactive)	-96.6% (inactive)
O=S(=O)(c1ccc(Br)s1)N1CCN(c2ccccc2)CC1	660	6.3% (inactive)	0.1% (inactive)	90.2	14.4% (inactive)	102	-0.289 (inactive)	-3e-05 (inactive)	0.00522 (inactive)	10.7% (inactive)	13.7% (inactive)
CCc1c(C)n([O-])c2c([n+]1=O)CCC2	369	2.8% (inactive)	-1.6% (inactive)	106	3.1% (inactive)	111	-0.51 (inactive)	-1.5e-05 (inactive)	0.00618 (inactive)	-11.4% (inactive)	7.02% (inactive)
CCOc1ccccc1NC(=O)CC1Nc2cc(C)c(C)cc2NC1=O (configuration not stated)	374	1.8% (inactive)	23.2% (inactive)	94.4	-48.5% (inactive)	105	-0.265 (inactive)	-1.1e-05 (inactive)	0.00531 (inactive)	14.6% (inactive)	26% (inactive)
